# Results: article PMC4336329 (PLoS ONE, 2015)
# In all, about 310,000 compounds went through this assay and about 14,000 (4.5%) showed an effect of 50% or more. Effects have a minus sign here. The entries come from a sample that favours strong results as a whole.
# Biological target: human ether-à-go-go-related gene (hERG) potassium channel (human, UniProt Q12809)
# Experiment: primary screen, population patch clamp on CHO cells stably expressing hERG; higher = less effect of the substance
# 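Also: peak tail current of the secondary pulse compared with the same well before compound.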
# human ether-à-go-go-related gene (hERG) potassium channel, sequence (Q12809 whole entry, looked up): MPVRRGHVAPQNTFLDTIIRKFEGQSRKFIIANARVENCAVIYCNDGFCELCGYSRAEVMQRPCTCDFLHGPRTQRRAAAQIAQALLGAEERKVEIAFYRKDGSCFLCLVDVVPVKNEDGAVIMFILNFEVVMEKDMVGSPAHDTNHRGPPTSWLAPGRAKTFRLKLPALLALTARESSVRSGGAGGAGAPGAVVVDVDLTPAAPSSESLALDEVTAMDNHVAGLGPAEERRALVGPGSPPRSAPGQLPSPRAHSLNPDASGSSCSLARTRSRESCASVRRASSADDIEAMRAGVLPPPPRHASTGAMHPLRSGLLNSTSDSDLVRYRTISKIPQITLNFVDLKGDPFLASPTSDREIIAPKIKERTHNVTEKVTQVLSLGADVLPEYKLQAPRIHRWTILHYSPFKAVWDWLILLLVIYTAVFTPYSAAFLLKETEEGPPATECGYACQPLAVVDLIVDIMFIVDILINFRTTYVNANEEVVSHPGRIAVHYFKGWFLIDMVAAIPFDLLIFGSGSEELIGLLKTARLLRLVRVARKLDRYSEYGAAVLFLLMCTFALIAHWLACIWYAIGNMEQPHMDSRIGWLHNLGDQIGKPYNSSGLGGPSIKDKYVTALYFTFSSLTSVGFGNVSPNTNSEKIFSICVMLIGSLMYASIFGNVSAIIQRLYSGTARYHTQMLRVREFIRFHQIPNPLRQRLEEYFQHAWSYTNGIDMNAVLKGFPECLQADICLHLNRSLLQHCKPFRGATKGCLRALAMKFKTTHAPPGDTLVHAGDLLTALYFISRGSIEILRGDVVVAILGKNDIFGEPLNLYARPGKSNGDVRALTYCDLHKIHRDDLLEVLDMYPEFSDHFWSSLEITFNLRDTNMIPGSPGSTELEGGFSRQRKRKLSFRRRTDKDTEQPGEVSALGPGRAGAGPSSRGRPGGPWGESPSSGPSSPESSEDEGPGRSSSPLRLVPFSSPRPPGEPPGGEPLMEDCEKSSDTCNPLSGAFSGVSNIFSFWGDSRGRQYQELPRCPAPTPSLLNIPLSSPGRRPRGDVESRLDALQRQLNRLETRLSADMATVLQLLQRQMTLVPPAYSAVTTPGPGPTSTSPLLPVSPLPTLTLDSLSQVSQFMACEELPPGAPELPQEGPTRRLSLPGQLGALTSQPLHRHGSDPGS
row,SMILES,"hERG current change (%, negative = inhibition) at 10uM"
1,NC(=O)c1nsc(C(=O)N(c2cccc(F)c2)C(C(=O)NCc2ccccc2)c2ccc(O)cc2)c1N (stereo not shown),-22.4%
2,Cc1ccc(S(=O)(=O)N(CC(=O)NCc2ccncc2)Cc2ccc(F)cc2)cc1,-79.2%
3,CC(=O)C1=C(C)Nc2ncnn2C1c1ccc(Cl)cc1Cl (stereo not shown),2.23%
4,O=C(Nc1cccnc1)c1cccc(S(=O)(=O)N2CCOCC2)c1,4.06%
5,O=C(COc1ccc(Br)cc1)NCCCn1ccnc1,-20.1%
6,O=C(CSc1nnc(-c2cnccn2)n1Cc1ccco1)c1ccccc1,-16.3%
7,CC1CCN(c2nc3c(=O)[nH]c(N)nc3n2[C@@H]2O[C@H](CO)[C@@H](O)[C@H]2O)CC1,13.6%
8,COc1ccc(NC(=O)C2CCN(S(=O)(=O)c3cccc4cccnc34)CC2)cc1OC,9.47%
9,O=C1CS/C(=N\NC(=O)c2ccccc2)N1,15.6%
10,CC(C)C[C@@H](CC#N)N1CCN(CCc2ccccc2)CCC1=O,2.01%
11,CCOC(=O)COc1ccc(C2CC(C)=NN2c2ccccc2)cc1 (stereo not shown),-0.31%
12,Cc1ccc(NC(=O)CCn2cnc3ccccc3c2=O)c(C)c1,6.65%
13,O=C(NCCN1CCOCC1)c1ccc(Cl)nc1Cl,-2.02%
14,Cc1ccc2nc3c(cc(C(=O)NCc4ccco4)c(=N)n3Cc3ccco3)c(=O)n2c1,-77%
15,CCOC(=O)C1(CCOc2ccccc2)CCN(Cc2ccc(CO)o2)CC1,-73.8%
16,O=S(=O)(c1ccc(N2CCN(Cc3ccc4c(c3)OCO4)CC2)nc1)N1CCOCC1,-32.1%
17,CCN1CCN(C(CNS(=O)(=O)c2ccc(C)cc2)c2cccnc2)CC1 (stereo not shown),-35.9%
18,CC(=O)c1cccc(NC(=O)NCc2ccco2)c1,-2.14%
19,CCOC(=O)N1CCN(Cc2nc3ccc([N+](=O)[O-])cc3c(=O)n2-c2cccc(OC)c2)CC1,-39.8%
20,CCCC(=O)N1CCCC(C(=O)c2ccc(OC)c(OC)c2)C1 (stereo not shown),12.7%
21,COC(=O)c1cc2c(N)c(C(=O)c3ccccc3)sc2nc1C(OC)OC,0.631%
22,CCOC(=O)N1CCN(C(=O)C2CC(=O)N(c3ccc(C)cc3)C2)CC1 (stereo not shown),-47.9%

row,SMILES,"hERG current change (%, negative = inhibition) at 10uM"
1,O=C(Nc1ccccn1)C1CCN(C(=O)c2ccc(F)cc2)CC1,3.81%
2,O=C(CCCn1c(=S)[nH]c2ccsc2c1=O)NCc1ccco1,18.8%
3,Br.Cc1cc(C)cc(OCC(=O)NN2Cc3ccccc3C2=N)c1,-11.6%
4,FC(F)(F)c1ccc2c(c1)nnn2C1CCN(Cc2nnnn2Cc2ccccc2)CC1,-50.9%
5,O=C(NNS(=O)(=O)c1ccc(CCCl)cc1)C(O)(c1ccccc1)c1ccccc1,-55.9%
6,CCOC(=O)C1CCN(Cc2nc3ccc([N+](=O)[O-])cc3c(=O)n2-c2ccc(OC)cc2OC)CC1,-53.8%
7,Cc1c(C=O)c2ccccc2n1CC(=O)NCc1ccc2c(c1)OCO2,21.8%
8,CCN1CCN(Cc2oc(CO)cc(=O)c2O)CC1,-4.6%
9,CC(=O)c1ccc(-n2cc(C#N)c(=O)[nH]c2=O)cc1,18.9%
10,Cc1cc(CNC(=O)c2cccnc2Cl)c2ccccc2n1,-2.82%
11,Br.CCc1ccc(OCC(=O)NN2Cc3ccccc3C2=N)cc1,-38.8%
12,Cc1csc(NC(=O)c2ccc(COc3ccccc3)o2)n1,-17.7%
13,COc1cc(/C=C(\C#N)C(=O)Nc2ccc3ccccc3c2)c([N+](=O)[O-])cc1OC,8.14%
14,CCOC(=O)C1(CCOc2ccccc2)CCN(Cc2cc(OC)cc(OC)c2)CC1,-79.8%
15,O=C(CNC(=O)c1ccccc1)N/N=C/C=C/c1ccccc1,-1.96%
16,O=C(NCCC1=CCCCC1)c1cc(-c2ccccn2)nc2ccccc12,8.77%
17,O=C(C1CCCN(S(=O)(=O)c2cccc3nsnc23)C1)N1CCN(c2ccccn2)CC1 (stereo not shown),-50.2%
18,Cc1ccc(-n2c(C)c([N+](=O)[O-])c3ccc(O)c(CN(C)C)c32)cc1,-23.6%
19,O=C1N=C(N2CCCC2)S/C1=C\C=C\c1ccccc1,-32.4%
20,CCN(CC)CCNC(=O)C1c2ccccc2C(=O)N(C)C1c1cn(C)c2ccccc12 (stereo not shown),-19.5%
21,COc1cc(C(=O)NCc2nnc(SCC(=O)N3CCOCC3)o2)cc(OC)c1OC,17.2%
22,COC(=O)c1cc(S(=O)(=O)NC2CCCCC2)cn1C,10.5%

row,SMILES,"hERG current change (%, negative = inhibition) at 10uM"
1,CCS(=O)(=O)c1nc(S(=O)(=O)c2ccc(C)cc2)c(NCCCn2ccnc2)s1,-26.5%
2,COc1cc(OC)cc(-c2cc3nc(C)c(CCC(=O)NC(C)CCc4ccco4)c(C)n3n2)c1 (stereo not shown),-58.4%
3,O=C(C1CCCN(S(=O)(=O)c2ccc(Br)s2)C1)N1CCN(c2ccccc2)CC1 (stereo not shown),-63.8%
4,c1ccc(SCc2cn3cccnc3n2)nc1,15.1%
5,CCOC(=O)c1c(C)n(C)c2cc(Br)c(OC)cc12,15.6%
6,CN(C)S(=O)(=O)NCC1CCCN(Cc2cc3ccccc3s2)C1 (stereo not shown),-6.37%
7,COc1ccc(OC)c(-c2nc(CN3CCN(C(=O)c4ccco4)CC3)c(C)o2)c1,-21.9%
8,CC(Sc1nnnn1-c1ccc(O)cc1)C(=O)NC1CCCCC1C (stereo not shown),-9.23%
9,CSc1cc(C)[nH]c(=O)n1,7.05%
10,CN(C)c1ccc(C(CNS(=O)(=O)c2ccc([N+](=O)[O-])cc2)N2CCOCC2)cc1 (stereo not shown),-25.9%
11,CCCC(C(=O)OCCN(CC)CC)(c1ccccc1)c1ccccc1.Cl,-53.9%
12,O=C(NCCCc1ccccc1)C(=O)NCC1OCCN1S(=O)(=O)c1cc(F)ccc1F (stereo not shown),-15%
13,Cc1[nH]c2ccc(C(=O)OC(C)C(=O)N(C)c3ccccc3)cc2c1C (stereo not shown),1.13%
14,C/C(=N\NC(=O)Cc1ccc(Cl)c(Cl)c1)c1cccnc1,-12.9%
15,O=C(NCc1cccnc1)C1CCN(S(=O)(=O)c2cccc(C(F)(F)F)c2)CC1,2.69%
16,O=C(Nc1oc2ccccc2c(=O)c1-c1ccc(Cl)cc1)c1ccco1,-20.4%
17,CC(C)c1ccc(OCC(=O)N(Cc2ccco2)C2CCS(=O)(=O)C2)cc1 (stereo not shown),-79.4%
18,CCOc1ccc(S(=O)(=O)NCCC(=O)NCCc2ccc(C(C)C)cc2)cc1,3.89%
19,O=C(Nc1cc(C(=O)N2CCOCC2)ccc1N1CCCC1)c1cccs1,-75.9%
20,CCC(C)(C)NC(=O)C(c1cccnc1)N(C(=O)c1csnn1)c1ccc(C)cc1 (stereo not shown),10.6%
21,COc1ccc(C2SCC(=O)N2C)cc1 (stereo not shown),1.55%
22,O=C(NCCCc1ccccc1)c1ccc(-n2cncn2)c([N+](=O)[O-])c1,-60.5%

row,SMILES,"hERG current change (%, negative = inhibition) at 10uM"
1,COc1cccc(OC)c1OC(=O)/C=C/c1ccc(C)o1,6.2%
2,CCOc1ccc(Cl)cc1CNCCNCCO.Cl,24.3%
3,COc1ccc(OCCCN2CCc3ccccc3C2)cc1.Cl,-47.5%
4,Br.CCCCCCN1Cc2ccccc2C1,-39.3%
5,COc1ccccc1N1CCN(C(CNS(=O)(=O)c2ccccc2)c2cccnc2)CC1 (stereo not shown),-7.98%
6,Cc1cccc(C(=O)N/N=C/c2ccc(OC3CSC3)cc2)c1,-92.4%
7,Cc1cccc(C)c1OP(N)(=O)Oc1c(C)cccc1C,11%
8,CC(C)CNc1nc(S(=O)(=O)c2ccccc2)c(Cl)s1,-11.5%
9,CC1CCC2(CC1)NC(=O)N(CC(=O)Nc1cccc(C#N)c1)C2=O (stereo not shown),9.8%
10,CC(C)(Cc1cc(CC(C)(C)C(=O)O)cc(C(C)(C)C)c1)C(=O)O,10.4%
11,O=C1C2C(c3ccccc3)CC=CC2[C@H](c2ccc(C(F)(F)F)cc2)N1Cc1ccccc1 (stereo partly shown),-2.51%
12,Cc1ccccc1/C=C\c1nc2ccccc2c(=O)[nH]1,10.5%
13,Cc1ccc(CN2CCN(C(=O)CCc3ccccc3)CC2)cc1,-19.1%
14,CN1CCN(c2ccccc2NC(=O)c2cccc(OCc3ccccc3)c2)CC1,-78.9%
15,COc1cccc(C(=O)N(C)CC2CCN(CCc3cccc(C(F)(F)F)c3)CC2)c1,-70.8%
16,COc1cc(OC)c2c(-c3ccccc3)cc(=O)oc2c1C(CCN1CCN(c2ccccc2)CC1)c1ccc(N(C)C)cc1 (stereo not shown),7.89%
17,CCOC(=O)C1CCN(S(=O)(=O)c2cc3c(cc2C)NC(=O)CO3)CC1,-54.9%
18,COc1ccc(CCNC(=O)c2cc3ccccn3n2)c(OC)c1OC,-3.41%
19,CCOc1cc(-c2noc(CCC(=O)NCCc3ccccc3)n2)ccc1OC,1.79%
